Source: PubChem
D1 antag – blocks dopamine activation of the human D1 receptor; P21728; HEK293 TREx D1 cells, calcium flux, dopamine EC80; active compounds read low; activity change, negative = inhibition, % at 10 µM; actives 3.2% (n = 360,000); in the data active means activity change below about -30%; further: on the % scale 0 is the no-effect control and ±100 the full control effect
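Calcium flux readout: force-coupled, inducible Hek293 Trex D1 line, cells induced overnight at 30 C with tetracycline, dye-loaded 30–90 min at RT. Antagonism scored against EC80 dopamine challenge given 180 s after compound.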
TRHR ag – agonists of human TRH receptor; activation, % at 2 µM; P34981; actives 0.18% (n = 360,000); TRHR cells, calcium flux fluo-8, FDSS agonist mode; further: 0% is about no effect
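In this calcium-flux screen, cells bearing human TRHR are dye-loaded with fluo-8, baselined for 10 cycles, then exposed to library compounds; positive kinetic calcium responses during the agonist phase mark hits, with TRH as control.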
D1 agonist – activates the human D1 dopamine receptor. P21728. HEK293 T-REx D1 cells, calcium flux, agonist mode. activation, % at 2 µM. actives 1% (n = 360,000). AID 504660; further: 0% is about no effect
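Inducible HEK293 T-REx D1 cells, force-coupled to calcium signalling, were plated at 4000 cells/well with tetracycline and held overnight at 30 C. After no-wash calcium dye loading, compound-evoked calcium rise over 180 s flagged agonists.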
D1 potentiator – human D1 dopamine receptor positive modulation; P21728; HEK293 TREx D1 cells, calcium flux, dopamine EC20 potentiation; potentiation, % at 10 µM; actives 0.036% (n = 360,000); AID 504651; in the data active means potentiation above about 30%; further: 0% is about no effect
USP1-UAF1 inh – USP1/UAF1 (human) deubiquitinase inhibition; O94782; recombinant USP1/UAF1, Ub-Rhodamine cleavage fluorescence; Potency, µM (highest dose often 57.1 µM), without a hit: top-dose activity change, negative = inhibition, usual class: inhibitors; actives 0.23% (n = 390,000); AID 743255; active means well fitted inhibition curve with a large enough effect; inconclusive means small, poorly fitted or top-dose-only effect; inactive means no such curve, though single readings can be large or run the other way; further: potency means the concentration at half of the fitted maximal effect; on the % scale 0 is the no-effect control and ±100 the full control effect; nearly all actives have a fitted effect of over 60% in size
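Step one: compound is pinned into 1nM USP1/UAF1 in HEPES pH 7.8 buffer with TCEP. Step two: 15 min room-temperature incubation. Step three: Ub-Rho (150nM final) starts cleavage, tracked by fluorescence over six one-minute reads.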
TRHR enhancer – allosteric enhancers of human TRH receptor; enhancement, % at 2 µM; actives 0.66% (n = 360,000); AID 493056; TRHR cells, fluo-8 calcium fluorescence, EC20 TRH enhancement; in the data active means enhancement above about 30%; further: 0% is about no effect
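TRHR-expressing cells loaded with fluo-8 calcium dye were read kinetically (ex 480/em 530) during compound addition, then stimulated with an EC20 of TRH (10 nM final). Enhancement of the Gq-mediated intracellular calcium response was scored.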
Numbers without * were called inactive; ? = inconclusive; . = not tested or not shown. Hits are enriched below; roughly 4.4% of the tested compounds scored in any of these assays. Unless noted, no stated cut-off is given here; in the data, active means activation above about 30%; inactive means the rest.

SMILES	D1 antag	TRHR ag	D1 agonist	D1 potentiator	USP1-UAF1 inh	TRHR enhancer
NC(=O)c1cc(S(=O)(=O)NCC2CCC(C(=O)Nc3cccc(Cl)c3)CC2)cs1 (centres undefined)	1.1	0.6	2.5	-1.2	-10.8%	-3.5
O=C(CCS(=O)(=O)c1ccccc1F)Nc1ccc(N2CCN(Cc3ccccc3)CC2)cc1	-39.0*	0.3	8.4	-15.3	-13.5%	2.1
CC(C)C(NS(=O)(=O)c1ccccc1F)C(=O)N1CCc2ccccc2C1 (centres undefined)	-37.0*	0.0	0.2	-8.6	-14.7%	-6.5
Cc1nc2ccc([N+](=O)[O-])cc2c(=O)n1Cc1ccc(Cl)cc1	-22.0	-0.2	3.0	-5.0	-18.2%	-14.6
CC(C)CN(C(=O)c1cccc([N+](=O)[O-])c1)c1c(N)n(CC(C)C)c(=O)[nH]c1=O	-2.9	-2.0	4.3	-11.8	-16.0%	32.8*
O=S(=O)(c1ccc(N=C2NN=C(c3cc(F)ccc3F)CS2)cc1)N1CCOCC1	4.2	0.7	4.3	-2.9	?	0.9
COc1ccc(OC)c(NC(=O)CCN2CCN(c3ccccc3F)CC2)c1	-38.2*	-2.1	6.4	-9.8	-19.3%	11.1
CCCOC(=O)c1c(NC(=O)/C=C/c2cnn(C)c2C)sc(C(=O)OCC)c1C	-2.0	0.2	4.4	18.2	-15.6%	-4.1
CCOC(=O)NC(NC(=S)Nc1ccc(OC)cc1)C(Cl)(Cl)Cl (centres undefined)	-33.9*	-0.7	2.5	-10.4	-0.2%	-5.9
CCOC(=O)Nc1ccc2c(c1)N(C(=O)OC)c1ccccc1CC2	15.2	0.4	1.1	-7.9	-21.3%	4.6
C/C(N)=C(/C#N)C(=O)COC(=O)c1ccc(C#N)cc1	-44.2*	-0.1	4.0	-7.2	-17.6%	0.6
O=C(c1ccccc1-c1nc(-c2ccc(Cl)cc2)no1)N1CCCC1	-34.9*	-0.3	1.8	-1.1	-8.5%	-4.0
CC(=O)Nc1ccc(S(=O)(=O)N2CCN=C2SCc2cccc(C)c2)cc1	-21.6	0.8	8.4	-10.9	-1.9%	-1.7
O=C1CCCC(=O)N1c1ccc(N2CCN(c3ccc([N+](=O)[O-])cc3)CC2)c([N+](=O)[O-])c1	-16.4	1.0	1.4	-0.7	.	-6.7
COc1ccc(S(=O)(=O)c2cc3cc(C(C)(C)C)cc(O)c3oc2=O)cc1	-6.5	-0.6	1.6	-3.2	-4.2%	21.2
CN1CCN(c2ccc(NC(=O)COc3cccc4ccccc34)cc2)CC1	-25.7	2.0	3.7	-20.4	1.1%	4.1
O=C(CNC(=O)c1ccncc1)OC(C(=O)Nc1cc(C(F)(F)F)ccc1Cl)c1ccccc1 (centres undefined)	21.3	0.6	1.3	4.7	.	3.1
O=C(C1CCCN(S(=O)(=O)c2ccc(Br)cc2)C1)N1CCOCC1 (centres undefined)	-52.9*	0.1	5.6	6.0	-2.3%	2.7
O=C(OCc1ccc([N+](=O)[O-])cc1)C1CC(=O)N(CCc2ccccc2)C1 (centres undefined)	-40.2*	0.0	7.3	-4.3	2.6%	1.6
CC1(CCc2ccc3c(c2)OCO3)NC(=O)c2ccccc2N1 (centres undefined)	-9.0	-0.1	1.6	-6.2	-20.0%	-5.6
COc1ccc(CCNC(=O)c2c([S-])n(-c3ccc(C)cc3)c3cccc[n+]23)cc1	-34.7*	-0.3	0.5	-4.2	-17.2%	-12.2
Cc1cc(C(=O)COC(=O)c2ccc(O)cc2)c(C)n1-c1ccccc1F	-30.0*	-0.3	6.2	-1.6	-6.1%	-8.5
CC(C)OC(=O)/C(C#N)=C\c1cccnc1	11.0	0.1	0.5	2.0	-9.4%	4.4
O=C(CCCCCN1C(=O)c2cccc3cccc(c23)C1=O)NC1CCS(=O)(=O)C1 (centres undefined)	-31.1*	0.2	1.0	-2.7	-20.8%	1.0
C=CCN1C(=O)C(CC(=O)Nc2ccc(C)cc2)SC1=Nc1c(C)n(C)n(-c2ccccc2)c1=O (centres undefined)	-1.2	0.7	1.4	0.1	-13.3%	-9.8
Cc1ccc(-n2c(SCC(=O)N3CCOCC3)nc(O)c(Cc3ccccc3)c2=O)cc1	-30.5*	0.9	4.6	-0.7	-11.1%	2.0
O=C(CC(c1ccccc1)c1cc(Br)ccc1O)NCC1(c2ccccc2)CCCC1 (centres undefined)	-25.6	-0.4	3.2	-5.3	-24.8%	1.4
Cc1ccc(-c2csc(Nc3ccc(C(=O)O)cc3)[n+]2Cc2ccccc2)cc1	-15.6	0.1	4.6	3.6	-9.4%	32.6*
